Hits are enriched below; roughly 3.5% of the tested compounds scored in any of these assays.
MITF inh = inhibitors of human MITF | AID 1259374 | inhibition, % at 2.6 µM | AlphaScreen MITF homodimerization, bead proximity signal | actives 0.91% (n = 650,000); in the data active = inhibition above about 50%
FBW7 activator = activators of human E3 ligase FBW7. actives 0.13% (n = 650,000). normalized activity (activation), % at 26.1 µM. Q969H0. AlphaScreen FBW7–phospho-cyclin E peptide binding, activator screen; in the data active = normalized activity above about 1.9%;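 note: purified mutant Fbw7 with reduced substrate affinity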
Target sequence (Q969H0 whole entry, looked up): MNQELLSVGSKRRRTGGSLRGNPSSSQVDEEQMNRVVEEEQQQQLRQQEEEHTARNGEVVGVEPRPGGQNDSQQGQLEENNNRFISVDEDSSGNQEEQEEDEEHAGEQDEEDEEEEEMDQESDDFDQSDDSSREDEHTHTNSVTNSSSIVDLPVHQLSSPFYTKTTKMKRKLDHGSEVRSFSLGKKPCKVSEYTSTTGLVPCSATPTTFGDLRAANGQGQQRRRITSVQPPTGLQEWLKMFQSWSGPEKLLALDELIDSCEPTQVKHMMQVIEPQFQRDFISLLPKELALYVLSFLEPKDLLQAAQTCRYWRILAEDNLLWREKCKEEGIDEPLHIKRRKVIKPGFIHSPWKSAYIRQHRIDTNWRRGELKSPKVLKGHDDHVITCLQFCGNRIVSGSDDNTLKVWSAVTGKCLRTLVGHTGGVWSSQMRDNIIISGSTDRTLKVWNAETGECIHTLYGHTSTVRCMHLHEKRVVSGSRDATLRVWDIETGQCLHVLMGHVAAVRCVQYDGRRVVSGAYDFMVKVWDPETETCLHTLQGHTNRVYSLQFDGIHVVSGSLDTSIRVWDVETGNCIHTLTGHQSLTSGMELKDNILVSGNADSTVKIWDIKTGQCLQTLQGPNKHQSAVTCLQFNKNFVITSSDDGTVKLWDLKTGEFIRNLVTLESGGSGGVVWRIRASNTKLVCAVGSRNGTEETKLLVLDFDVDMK
GPR151 ag = activates the human receptor GPR151. PathHunter beta-arrestin GPR151 cells, luminescence. activation, % at 11.2 µM. actives 1% (n = 650,000). AID 1508602; in the data active = activation above about 4.9%
TEAD-YAP inh = TEAD-YAP interaction inhibition. HEK-TIYL cells, TEAD-Gal4/YAP UAS-luciferase luminescence. inhibition, % at 9.12 µM. actives 1.4% (n = 640,000). AID 1259422; in the data active = inhibition above about 32%
Numbers stand for hits; n = inactive.

SMILES	MITF inh	FBW7 activator	GPR151 ag	TEAD-YAP inh
N=C1C(c2ccccc2)=C(O)CN1c1ccc(S(N)(=O)=O)cc1	n	n	n	n
CN(C)CCOC(=O)COc1ccc(Cl)cc1	n	n	n	n
Cc1ccsc1/C=N/Nc1ccc(C(=O)O)cc1	n	n	n	49
COc1cc(C(=O)Nc2ccc(-c3nc4ccccc4s3)c(O)c2)ccc1OCc1ccc(Cl)cc1	n	n	n	n
Brc1ccc2ncnc(NCCc3ccccc3)c2c1	n	n	n	64
O=C(NCCO)c1cccc(-c2cnc3c(Nc4ccc(F)c(Cl)c4)nccn23)c1	n	n	n	73.8
CCn1c(C2COc3ccc(OC)cc3C2)nc2cc(F)c(-c3ccnc4[nH]ccc34)cc21 (stereo not drawn)	58	n	n	n
O=C(N/N=C\c1cc(Br)ccc1O)c1ccccn1	58	n	n	n
O=C(N/N=C/c1cc(Br)cc(Br)c1O)c1cccnc1	n	n	n	33.2
Cc1cc(NCc2cccc(C(F)(F)F)c2)nc(Oc2ccccc2)n1	n	n	n	67
Fc1cc(-c2ccnc(Nc3ccc(-n4ccnn4)cc3)n2)cc(N2CCOCC2)c1	n	n	n	n
O=C(Nc1ccccc1C(=O)N/N=C/c1ccncc1)c1ccc([N+](=O)[O-])cc1	n	n	n	41
O=C(CCBr)NC(=O)Oc1ccc2ccccc2c1	n	n	n	n
COC(=O)c1c(-c2ccccc2Cl)csc1NC(=O)/C=C/C(=O)O	n	n	n	42
COc1ccc(-c2nsc3c(N4CCCCC4C)ncnc23)cc1 (stereo not drawn)	n	n	n	93
Cc1ccc(C(=O)Nc2cc(C)c(C)cc2O)cc1	n	n	n	n
O=C(Nc1ncc(Cc2ccc(F)cc2)s1)c1ccc(Br)cc1	n	n	n	37.8
N#Cc1cnc2c(-c3ccccc3)cnn2c1N	n	n	n	n
CCOc1ccccc1CN1CCC(n2nccc2NC(=O)C(OC)c2ccccc2)CC1 (stereo not drawn)	n	n	n	n
CSc1nccc(N2CCCC(CCC(=O)N(C)CCc3ccccn3)C2)n1 (stereo not drawn)	n	n	n	n
CCN(CCN(C)C)Cc1ccc(NC(C)=O)cc1	n	n	n	n
CCOC(=O)c1[nH]c2c(c1C)C(=O)CC(c1cc(OC)ccc1OC)C2 (stereo not drawn)	n	n	n	44
O=C(O)c1ccc(NC(=O)c2ccc(Oc3ccccc3)cc2)cc1	n	n	n	39.1
CCOC(=O)c1[nH]c(C)c(C(=O)NCc2ccccc2)c1C	n	n	n	n
Oc1ccc(/C=N/Nc2nn[nH]n2)c(O)c1O	95.4	n	n	n
SMILES	MITF inh	FBW7 activator	GPR151 ag	TEAD-YAP inh
COc1ccccc1NC(=O)CN1C(=O)c2ccc([N+](=O)[O-])cc2C1=O	n	n	n	n
Cc1ccc(-c2ncn(-c3ccc(Nc4nccc(-c5cccc(-n6cncn6)c5)n4)cc3)n2)cn1	n	n	n	n
O=C(Nc1cccc(OC(=O)c2cccc(S(=O)(=O)N3CCOCC3)c2)c1)c1ccc(Br)cc1	n	n	n	34.7
CC1=C(C(=O)OC(C)(C)C)C(c2ccc(Cl)cc2)C(C#N)=C(SCC(=O)Nc2ccccc2C)N1 (stereo not drawn)	n	n	n	n
O=C(CSc1ncc(-c2ccccc2)[nH]1)N1CCCc2ccccc21	n	n	n	n
O=C(Nc1ccc(Cl)cc1)N1CCN(c2ccc3nnc(-c4ccccc4)n3n2)CC1	n	n	n	n
COc1ccc(Cn2nnnc2C(c2cccs2)N2CCCC(C)C2)cc1 (stereo not drawn)	n	n	n	n
CC1(C)[C@H]2CC=C(CN3CCOc4ccc(CN5CCC(O)CC5)cc4C3)[C@@H]1C2	n	n	n	n
O=C(Nc1c(Cl)cc([N+](=O)[O-])cc1Cl)c1cc(Cl)ccc1O	n	n	n	67
Cn1nc(CC(=O)Nc2ccc3c(c2)OCCO3)c2ccccc2c1=O	n	n	n	50
CCCn1nnc(NC(=S)NC(=O)c2cccc(OC)c2)n1	n	n	n	n
COc1ccc(-c2nc(Nc3ccc(NC(C)=O)cc3)c3ncn(-c4ccsc4)c3n2)cn1	n	n	n	51
COC(=O)c1ccc(-n2c(C)cc(C(=O)CSc3nnc(N)s3)c2C)cc1	n	n	n	n
COc1ccc(S(=O)(=O)N2c3ccc(C)cc3C(C)=CC2(C)C)cc1	n	n	n	62.4
CCOC(=O)C(C)(C)N(Cc1cccc(C)c1)S(=O)(=O)c1ccc([N+](=O)[O-])cc1	n	n	n	n
CC(=O)c1ccc(-c2ccc(C(=O)N(C)CCN(C)C)c(N(C)C)n2)s1	n	n	n	n
C=CCNC(=O)c1ccc(C)nc1NCc1cccnc1	n	1.9	n	n
CC(C)C(=O)Nc1ccc(NC(=O)C(C)C)nc1	n	n	n	n
CN(C)c1cccc(C(=O)N2CCc3c(nc(N4CCOCC4)[nH]c3=O)C2)c1	n	n	n	n
COc1ccccc1-n1c(SCC(=O)Nc2nc(C)cs2)nnc1-c1ccncc1	n	n	n	51.2
CSc1ccccc1NC(=O)CN(C)CC(=O)Nc1ccc(C(N)=O)cc1	n	n	n	n
O=C(CN1C(=O)/C(=C\c2ccccc2F)Oc2ccccc21)NC1CC1	n	n	n	n
O=C(Nc1ccncc1)c1ccc(N2C(=O)c3ccccc3C2=O)cc1	n	n	n	n
O=C(O)CN(CCN(CC(=O)O)CC(=O)O)CC(=O)O	n	n	n	n
Fc1ccc(-c2cc(C(F)(F)F)nc(NCc3cccnc3)n2)cc1	n	n	n	40.0
SMILES	MITF inh	FBW7 activator	GPR151 ag	TEAD-YAP inh
CCOC(=O)c1c(NC(=O)C(C)Sc2nnc(CNC(=O)c3cccs3)n2C)sc2c1CCC2 (stereo not drawn)	n	n	n	n
Oc1ccc(CCNc2ccnc(Nc3ccc(N4CCOCC4)cc3)n2)cc1	n	n	n	44.5
CCC(CO)Nc1ccc2ncc(-c3cccc(OC)c3)n2n1 (stereo not drawn)	n	n	n	57.3
c1cc(-n2cnc3c(NC4CC4)nc(N4CCC(N5CCOCC5)CC4)nc32)cs1	n	n	n	46
COc1cc(Nc2nc(NC3CC3)c3ncn(-c4ccsc4)c3n2)cc(OC)c1OC	n	n	n	34
CCOC(=O)c1c(NC(=O)c2ccc(Cl)s2)sc2c1CCN(C(C)C)C2	n	2.2	n	n
CCOC(=O)C(=O)C1CCc2c([nH]c3ccccc23)C1=O (stereo not drawn)	n	n	n	n
CC(C)n1cnc2c(NCc3nc4ccccc4[nH]3)nc(-c3cccc(N)c3)nc21	n	n	n	84
CC(C)n1cnc2c(NCc3nc4ccccc4[nH]3)nc(Nc3ncccn3)nc21	n	n	n	66
COc1ccc(S(=O)(=O)NC2CCCC2)cc1NC(C)=O	n	n	n	n
O=C(/C=C/c1ccccc1Cl)NC(=S)NNC(=O)c1cccs1	n	n	n	n
COc1ccc(CCNC(=O)Nc2cccc(Cl)c2)cc1	n	n	n	n
O=[N+]([O-])c1cc(Br)c(Nc2ccccc2)c([N+](=O)[O-])c1	n	n	n	39.6
CSc1sccc1/C=N/Nc1ccc([N+](=O)[O-])cc1	n	2.1	n	n
CCC(=O)NC(c1ccccc1)c1ccc2cccnc2c1O (stereo not drawn)	n	n	n	82
COc1ccc(CCNC(=O)CNC(=O)c2nn(-c3ccc(OC)c(OC)c3)c(=O)c3ccccc23)cc1OC	n	n	n	39.6
O=C(NCCc1ccc(O)cc1)c1ccnc(N2CCN(c3ccccn3)CC2)c1	n	n	n	45
CSCCC(NC(=O)c1ccccc1)C(=O)NNC(=O)c1ccccc1 (stereo not drawn)	n	n	n	n
